# Measurements taken from the supplement of paper PMC6953052.
# In all, about 1,700 compounds were measured (“fraction of GFP-LC3-positive cells (≥5 vesicles/cell)”: median about 0.058, highest 2% from about 0.59 on). This excerpt belongs to a sample that is enriched for the highest values.
# System: CbCln3 +/+ GFP-LC3 cerebellar neuronal cells
# Experiment: fraction of GFP-LC3-positive cells (≥5 vesicles/cell); higher = more autophagosome accumulation
# Summary of the method: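 By pin transfer, ~50 nL of compound in DMSO went in duplicate into 384-well plates holding 2 × 10^3 wild-type or mutant CbCln3 cerebellar cells per well that stably express GFP-LC3, followed by 24 h at 33 °C. The final 30 min included Hoechst 33342 and LysoTracker Red, and then came 3.2% PFA fixation and 10× imaging of three fields per well. Each value gives the fraction of cells above a vesicle threshold, averaged across duplicates, with CellProfiler counting GFP-LC3 vesicles and out-of-focus images left out. The threshold is 5 or more vesicles per cell.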
row,Structure (SMILES),fraction of GFP-LC3-positive cells
1,Cc1ccc(S(=O)(=O)N[C@@H](Cc2ccccc2)C(=O)CCl)cc1,0.315
2,Cc1ccc(S(=O)(=O)N[C@@H](Cc2ccccc2)C(=O)CCl)cc1 [Tosyl-Phe-CMK (TPCK)],0.744
3,CCCCNC(=O)NS(=O)(=O)c1ccc(C)cc1,0.046
4,CCCCNC(=O)NS(=O)(=O)c1ccc(C)cc1 [Tolbutamide],0.0602
5,O=C(O)c1ccccc1OP(=O)(O)O [Fosfosal],0.0551
6,O[C@H]1[C@H]2c3cc4c(cc3CN3CCC(=C[C@@H]1O)[C@H]23)OCO4 [Lycorine],0.424
7,CC(=O)CC(c1ccc([N+](=O)[O-])cc1)c1c(O)c2ccccc2oc1=O (stereo not given) [Acenocoumarol],0.0753
8,CCCCC/C=C\C/C=C\C/C=C\C=C\C1CCCC(=O)O1 (racemic) [(±)5-HETE Lactone],0.0775
9,CCCCNc1ccc(C(=O)OCCOCCOCCOCCOCCOCCOCCOCCOCCOC)cc1 [Benzonatate],0.0604
10,CCCCCCCCCCCCCCCCOCC(CO)OC(C)=O (stereo not given) [1-Hexadecyl-2-O-acetyl-glycerol],0.076
11,CCCCCCCCCCCCCCCCOCC(CO)OC(C)=O (stereo not given),0.0373
12,CCN(CC)CCNC(=O)COc1ccc(OC)cc1.Cl [Mefexamide hydrochloride],0.0712
13,CC1=C(/C=C/C(C)=C/C=C/C(C)=C/C(=O)O)C(C)(C)CCC1,0.0875
14,"CC1=C(/C=C/C(C)=C/C=C/C(C)=C/C(=O)O)C(C)(C)CCC1 [Retinoic acid, all trans]",0.0413
15,O=C(CCCCC(=O)Nc1c(I)cc(I)c(C(=O)O)c1I)Nc1c(I)cc(I)c(C(=O)O)c1I [Iodipamide],0.064
16,CCCCC[C@H](O)/C=C/[C@H]1C(=O)C[C@H](O)[C@@H]1C/C=C\CCCC(=O)O [Prostaglandin D2],0.0347
17,CCCCC[C@H](O)/C=C/[C@H]1C(=O)C[C@H](O)[C@@H]1C/C=C\CCCC(=O)O,0.0396
18,Cc1ccc2c(c1)C(=O)C1(O)CCN(c3ccccc3)C1=N2 (stereo not given) [Blebbistatin],0.0372
19,CC(=O)S[C@@H]1CC2=CC(=O)CC[C@]2(C)[C@H]2CC[C@@]3(C)[C@@H](CC[C@@]34CCC(=O)O4)[C@H]12 [Spironolactone],0.0439
20,CCCCCCCC/C=C\C/C=C\C/C=C\CCCC(=O)O [Mead acid (20:3 n-9)],0.0545
21,CCCCCCCC/C=C\C/C=C\C/C=C\CCCC(=O)O,0.0292
22,N/C(=N\C(=O)c1nc(Cl)c(N)nc1N)NCc1ccccc1,0.0546
23,N/C(=N\C(=O)c1nc(Cl)c(N)nc1N)NCc1ccc(Cl)cc1Cl,0.6
24,Cl.N/C(=N\C(=O)c1nc(Cl)c(N)nc1N)NCc1ccccc1 [Benzamil hydrochloride],0.0345
25,CC(N/C(=N\C#N)Nc1ccncc1)C(C)(C)C (stereo not given) [Pinacidil],0.0274

row,Structure (SMILES),fraction of GFP-LC3-positive cells
1,CCN(CC)CCCCCCCCOC(=O)c1cc(OC)c(OC)c(OC)c1,0.0457
2,CN1CCC(=C2c3ccccc3Sc3ccccc32)CC1.O=C(O)/C=C\C(=O)O [Pimethixene maleate],0.0718
3,c1ccc(CN(CCN(Cc2ccccn2)Cc2ccccn2)Cc2ccccn2)nc1,0.755
4,CN(C)CCN(Cc1ccc(Cl)cc1)c1ccccn1.Cl [Chloropyramine hydrochloride],0.056
5,CNCCc1ccccn1.CS(=O)(=O)O.CS(=O)(=O)O [Betahistine mesylate],0.0666
6,CC(C)(Sc1cc(C(C)(C)C)c(O)c(C(C)(C)C)c1)Sc1cc(C(C)(C)C)c(O)c(C(C)(C)C)c1 [Probucol],0.0472
7,COc1cc2ccc(=O)oc2cc1O [Scopoletin],0.0458
8,CCOC(=O)Oc1c(OC)cc(C(=O)O[C@@H]2C[C@@H]3CN4CCc5c([nH]c6cc(OC)ccc56)[C@H]4C[C@@H]3[C@H](C(=O)OC)[C@H]2OC)cc1OC [Syrosingopine],0.251
9,CCn1cc(C(=O)O)c(=O)c2cc(F)c(N3CCNCC3)nc21 [Enoxacin],0.045
10,Cc1cc2ncc(-c3ccccc3)nc2cc1C,0.0688
11,O=C(O)CNC(=O)C(CS)Cc1ccccc1 (stereo not given),0.0651
12,O=C(O)CNC(=O)C(CS)Cc1ccccc1 (stereo not given) [Thiorphan],0.0564
13,COc1cccc2c1C(=O)c1c(O)c3c(c(O)c1C2=O)C[C@@](O)(C(=O)CO)C[C@@H]3O[C@H]1C[C@H](N)[C@H](O)[C@H](C)O1.Cl [Doxorubicin hydrochloride],0.482
14,COc1cccc2c1C(=O)c1c(O)c3c(c(O)c1C2=O)C[C@@](O)(C(C)=O)C[C@@H]3O[C@H]1C[C@H](N)[C@H](O)[C@H](C)O1.Cl [Daunorubicin hydrochloride],0.568
15,COc1cccc2c1C(=O)c1c(O)c3c(c(O)c1C2=O)C[C@@](O)(C(=O)CO)C[C@@H]3O[C@H]1C[C@H](N)[C@H](O)[C@H](C)O1.Cl [doxorubicin],0.608
16,CC[N+](CC)(CC)CC(=O)Nc1c(C)cccc1C.[Br-],0.0348
17,CC(C)N1CCN(c2ccc(OC[C@H]3CO[C@](Cn4cncn4)(c4ccc(Cl)cc4Cl)O3)cc2)CC1 [Terconazole],0.0686
18,O=C(O)c1ccc2nc(-c3ccccc3)c(-c3ccccc3)nc2c1,0.0605
19,c1ccc2c(Cc3c[nH]c4ccccc34)c[nH]c2c1,0.0651
20,c1ccc2c(Cc3c[nH]c4ccccc34)c[nH]c2c1 [Diindolylmethane],0.0761
21,Nc1nc(=O)c2c([nH]1)NCC(CNc1ccc(C(=O)N[C@@H](CCC(=O)[O-])C(=O)[O-])cc1)N2C=O.[Ca+2] (stereo not given in full) [Folinic acid calcium salt],0.0553
22,CC[C@H]1[C@@H]2C=C[C@@H]3[C@H]4C/C=C\C(=O)NCCC[C@@H]5NC(=O)C(=C5O)C(=O)CC[C@@H]4C[C@@H]3[C@H]2C[C@H]1C [Ikarugamyin],0.69
23,CC1=C(C(=O)O)N2C(=O)[C@@H](NC(=O)[C@H](N)c3ccccc3)[C@H]2SC1.O [Cephalexin monohydrate],0.0422
24,OC[C@H]1NC[C@H](O)[C@@H](O)[C@@H]1O [deoxynorjrimycin(1)],0.0354
25,O=C(O)c1cc(-c2ccc(F)cc2F)ccc1O [Diflunisal],0.0501
